# In article PMC7862700, “An all-to-all approach to the identification of sequence-specific readers for epigenetic DNA modifications on cytosine”:
# Assays:
# Assay in all cases: DAPPL (digital affinity profiling via proximity ligation, sequencing); 10 mM Tris-HCl pH 7.5, 50 mM NaCl, 1 mM DTT, 4% glycerol, room temperature, 30 min; GST-TFs on glutathione beads, 16-mer random dsDNA library, 0.1% formaldehyde crosslink after washing; high values mean tight binding
# Conditions in all cases: protein: recombinant; tags: N-terminal GST; dsDNA, one strand shown
# FLI1 = target: T1, FLI1 (Homo sapiens, UniProt Q01543 1-452)
# T1 sequence: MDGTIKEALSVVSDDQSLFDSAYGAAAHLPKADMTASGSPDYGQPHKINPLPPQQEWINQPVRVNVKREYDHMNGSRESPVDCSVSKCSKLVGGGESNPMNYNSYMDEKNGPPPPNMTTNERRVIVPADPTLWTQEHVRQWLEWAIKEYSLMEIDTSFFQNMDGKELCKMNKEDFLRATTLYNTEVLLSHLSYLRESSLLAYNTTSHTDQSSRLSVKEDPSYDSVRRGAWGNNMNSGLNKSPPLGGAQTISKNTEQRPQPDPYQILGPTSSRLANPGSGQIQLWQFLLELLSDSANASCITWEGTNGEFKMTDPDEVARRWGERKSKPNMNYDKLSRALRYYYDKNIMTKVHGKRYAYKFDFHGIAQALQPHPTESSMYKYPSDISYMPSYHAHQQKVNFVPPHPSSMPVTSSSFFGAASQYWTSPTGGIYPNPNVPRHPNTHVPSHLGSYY
# Procedure, shortened: (§1)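 Binding signal is each hexamer's read frequency for a factor divided by its frequency in the tag-only sample. The factors were GST-fused human transcription factors from yeast, captured on glutathione beads, DNA-barcoded and pooled with that sample. Pools were incubated with 200 nmole of a random double-stranded 16-mer DNA library in Tris/NaCl/DTT/glycerol buffer at room temperature for 30 min, then washed, crosslinked with 0.1% formaldehyde, proximity-ligated with BsaI/T4 ligase (1 h, 37 °C), PCR-amplified and sequenced on an Illumina NextSeq500.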
# ELK1 = target: T2, ELK1 (Homo sapiens, UniProt P19419 1-428)
# T2 sequence: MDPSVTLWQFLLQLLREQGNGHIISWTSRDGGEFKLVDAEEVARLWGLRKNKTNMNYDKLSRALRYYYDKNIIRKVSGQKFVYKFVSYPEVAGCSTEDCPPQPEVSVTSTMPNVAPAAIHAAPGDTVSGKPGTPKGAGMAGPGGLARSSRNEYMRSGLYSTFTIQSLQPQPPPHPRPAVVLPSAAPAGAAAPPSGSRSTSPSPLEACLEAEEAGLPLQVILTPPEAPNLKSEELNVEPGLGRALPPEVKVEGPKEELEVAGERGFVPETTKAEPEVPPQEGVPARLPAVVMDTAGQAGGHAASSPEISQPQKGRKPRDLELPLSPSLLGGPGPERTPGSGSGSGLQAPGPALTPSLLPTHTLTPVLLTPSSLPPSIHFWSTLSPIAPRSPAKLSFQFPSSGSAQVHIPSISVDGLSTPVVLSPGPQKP
# Procedure, shortened: as §1
# GABPA = target: T3, GABPA (Homo sapiens, UniProt Q06546 1-454)
# T3 sequence: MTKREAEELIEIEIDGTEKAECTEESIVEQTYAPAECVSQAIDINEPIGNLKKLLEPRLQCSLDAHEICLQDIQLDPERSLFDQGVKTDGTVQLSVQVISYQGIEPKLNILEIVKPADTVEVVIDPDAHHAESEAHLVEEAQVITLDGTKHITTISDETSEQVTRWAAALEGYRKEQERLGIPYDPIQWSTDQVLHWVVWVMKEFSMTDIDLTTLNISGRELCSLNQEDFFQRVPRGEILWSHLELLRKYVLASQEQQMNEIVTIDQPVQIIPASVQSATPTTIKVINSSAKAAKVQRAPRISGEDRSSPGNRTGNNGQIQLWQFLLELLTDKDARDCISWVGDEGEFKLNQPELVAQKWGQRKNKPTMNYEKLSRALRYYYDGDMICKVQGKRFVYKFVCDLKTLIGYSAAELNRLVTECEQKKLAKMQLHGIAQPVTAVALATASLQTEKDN
# Procedure, shortened: as §1
# ERG = target: T4, ERG (Homo sapiens, UniProt P11308 1-479)
# T4 sequence: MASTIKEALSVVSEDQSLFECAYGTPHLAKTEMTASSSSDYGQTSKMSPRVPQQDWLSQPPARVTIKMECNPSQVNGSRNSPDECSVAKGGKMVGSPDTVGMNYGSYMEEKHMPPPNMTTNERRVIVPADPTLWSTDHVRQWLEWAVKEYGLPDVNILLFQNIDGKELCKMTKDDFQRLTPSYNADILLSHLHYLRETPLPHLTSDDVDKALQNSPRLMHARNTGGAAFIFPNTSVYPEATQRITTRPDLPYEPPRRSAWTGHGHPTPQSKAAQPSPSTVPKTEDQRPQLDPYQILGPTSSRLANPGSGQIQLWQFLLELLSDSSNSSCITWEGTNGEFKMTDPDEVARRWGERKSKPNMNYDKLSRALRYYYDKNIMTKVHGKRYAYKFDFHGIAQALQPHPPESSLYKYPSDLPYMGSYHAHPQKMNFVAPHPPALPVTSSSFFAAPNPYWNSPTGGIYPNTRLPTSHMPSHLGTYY
# Procedure, shortened: as §1
# ELF1 = ELF1 (Homo sapiens, UniProt P32519 1-619)
# Procedure, shortened: as §1
# EHF = target: T5, EHF (Homo sapiens, UniProt Q9NZC4 1-300)
# T5 sequence: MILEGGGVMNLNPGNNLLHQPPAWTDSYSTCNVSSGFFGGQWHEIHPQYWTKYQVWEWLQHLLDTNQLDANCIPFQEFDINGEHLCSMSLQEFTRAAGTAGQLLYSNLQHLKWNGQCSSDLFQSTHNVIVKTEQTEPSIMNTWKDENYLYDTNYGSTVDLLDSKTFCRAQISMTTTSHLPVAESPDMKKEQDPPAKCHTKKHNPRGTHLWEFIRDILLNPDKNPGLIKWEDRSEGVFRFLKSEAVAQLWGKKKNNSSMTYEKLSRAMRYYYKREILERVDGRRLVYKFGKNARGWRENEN
# Procedure, shortened: as §1
# SPI1 = SPI1 (Homo sapiens, UniProt P17947 1-270)
# Procedure, shortened: as §1
# SPIB = SPIB (Homo sapiens, UniProt Q01892 1-262)
# Procedure, shortened: as §1
# ELK3 = target: T6, ELK3 (Homo sapiens, UniProt P41970 1-407)
# T6 sequence: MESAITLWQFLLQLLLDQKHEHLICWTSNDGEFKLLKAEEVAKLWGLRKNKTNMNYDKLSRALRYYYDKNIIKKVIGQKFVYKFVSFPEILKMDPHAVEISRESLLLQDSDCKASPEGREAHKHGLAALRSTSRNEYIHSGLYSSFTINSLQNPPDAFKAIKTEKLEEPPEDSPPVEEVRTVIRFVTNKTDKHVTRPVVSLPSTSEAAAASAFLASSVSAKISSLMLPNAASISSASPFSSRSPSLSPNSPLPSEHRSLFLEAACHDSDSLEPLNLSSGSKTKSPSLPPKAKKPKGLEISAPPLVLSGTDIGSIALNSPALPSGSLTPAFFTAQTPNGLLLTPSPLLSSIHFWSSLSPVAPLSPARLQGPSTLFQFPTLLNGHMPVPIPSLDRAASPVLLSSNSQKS
# Procedure, shortened: as §1
# Sequence of SPIB (Q01892 whole entry): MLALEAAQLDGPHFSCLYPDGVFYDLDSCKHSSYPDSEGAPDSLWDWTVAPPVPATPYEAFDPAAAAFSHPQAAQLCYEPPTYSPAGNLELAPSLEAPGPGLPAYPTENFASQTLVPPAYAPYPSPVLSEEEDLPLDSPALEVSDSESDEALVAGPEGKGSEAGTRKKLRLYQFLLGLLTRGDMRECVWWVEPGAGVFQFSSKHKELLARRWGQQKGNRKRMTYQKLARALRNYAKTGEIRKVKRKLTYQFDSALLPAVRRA
# Sequence of ELF1 (P32519 whole entry): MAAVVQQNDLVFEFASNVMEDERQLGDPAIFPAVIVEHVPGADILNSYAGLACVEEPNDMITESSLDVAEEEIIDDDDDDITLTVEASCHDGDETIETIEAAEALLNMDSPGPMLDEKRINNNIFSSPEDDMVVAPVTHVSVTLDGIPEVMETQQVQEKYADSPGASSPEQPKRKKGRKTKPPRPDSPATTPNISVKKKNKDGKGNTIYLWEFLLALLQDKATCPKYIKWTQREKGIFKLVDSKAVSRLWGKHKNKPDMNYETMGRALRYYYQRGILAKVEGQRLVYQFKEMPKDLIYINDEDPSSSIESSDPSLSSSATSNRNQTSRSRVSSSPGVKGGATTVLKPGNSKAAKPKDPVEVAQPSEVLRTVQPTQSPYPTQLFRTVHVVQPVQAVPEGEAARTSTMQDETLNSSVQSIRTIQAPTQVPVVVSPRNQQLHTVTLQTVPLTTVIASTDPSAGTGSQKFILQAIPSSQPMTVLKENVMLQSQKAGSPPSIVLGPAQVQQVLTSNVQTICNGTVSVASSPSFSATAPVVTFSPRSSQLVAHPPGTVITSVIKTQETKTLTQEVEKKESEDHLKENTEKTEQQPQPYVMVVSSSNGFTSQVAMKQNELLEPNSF
Sequence,binding signal (FLI1),binding signal (ELK1),binding signal (GABPA),binding signal (ERG),binding signal (ELF1),binding signal (EHF),binding signal (SPI1),binding signal (SPIB),binding signal (ELK3)
CTCACA,"1.29 fold enrichment (6-mer frequency, TF over GST control)","1.3 fold enrichment (6-mer frequency, TF over GST control)","1.38 fold enrichment (6-mer frequency, TF over GST control)","1.34 fold enrichment (6-mer frequency, TF over GST control)","1.35 fold enrichment (6-mer frequency, TF over GST control)","1.42 fold enrichment (6-mer frequency, TF over GST control)","1.27 fold enrichment (6-mer frequency, TF over GST control)","1.38 fold enrichment (6-mer frequency, TF over GST control)","1.41 fold enrichment (6-mer frequency, TF over GST control)"
AGATCC,"1.05 fold enrichment (6-mer frequency, TF over GST control)","1.12 fold enrichment (6-mer frequency, TF over GST control)","1.09 fold enrichment (6-mer frequency, TF over GST control)","1.15 fold enrichment (6-mer frequency, TF over GST control)","1.1 fold enrichment (6-mer frequency, TF over GST control)","1.12 fold enrichment (6-mer frequency, TF over GST control)","1.03 fold enrichment (6-mer frequency, TF over GST control)","1.18 fold enrichment (6-mer frequency, TF over GST control)","1.1 fold enrichment (6-mer frequency, TF over GST control)"
TAACAT,"1.41 fold enrichment (6-mer frequency, TF over GST control)","1.26 fold enrichment (6-mer frequency, TF over GST control)","1.3 fold enrichment (6-mer frequency, TF over GST control)","1.36 fold enrichment (6-mer frequency, TF over GST control)","1.35 fold enrichment (6-mer frequency, TF over GST control)","1.28 fold enrichment (6-mer frequency, TF over GST control)","1.32 fold enrichment (6-mer frequency, TF over GST control)","1.27 fold enrichment (6-mer frequency, TF over GST control)","1.28 fold enrichment (6-mer frequency, TF over GST control)"
CTAATC,"1.32 fold enrichment (6-mer frequency, TF over GST control)","1.39 fold enrichment (6-mer frequency, TF over GST control)","1.34 fold enrichment (6-mer frequency, TF over GST control)","1.32 fold enrichment (6-mer frequency, TF over GST control)","1.32 fold enrichment (6-mer frequency, TF over GST control)","1.35 fold enrichment (6-mer frequency, TF over GST control)","1.26 fold enrichment (6-mer frequency, TF over GST control)","1.45 fold enrichment (6-mer frequency, TF over GST control)","1.44 fold enrichment (6-mer frequency, TF over GST control)"
TCTACC,"1.54 fold enrichment (6-mer frequency, TF over GST control)","1.67 fold enrichment (6-mer frequency, TF over GST control)","1.58 fold enrichment (6-mer frequency, TF over GST control)","1.61 fold enrichment (6-mer frequency, TF over GST control)","1.59 fold enrichment (6-mer frequency, TF over GST control)","1.61 fold enrichment (6-mer frequency, TF over GST control)","1.54 fold enrichment (6-mer frequency, TF over GST control)","1.68 fold enrichment (6-mer frequency, TF over GST control)","1.43 fold enrichment (6-mer frequency, TF over GST control)"
ATCTTA,"1.15 fold enrichment (6-mer frequency, TF over GST control)","1.07 fold enrichment (6-mer frequency, TF over GST control)","1.1 fold enrichment (6-mer frequency, TF over GST control)","1.09 fold enrichment (6-mer frequency, TF over GST control)","1.15 fold enrichment (6-mer frequency, TF over GST control)","1.04 fold enrichment (6-mer frequency, TF over GST control)","1.01 fold enrichment (6-mer frequency, TF over GST control)","1.03 fold enrichment (6-mer frequency, TF over GST control)","1.11 fold enrichment (6-mer frequency, TF over GST control)"
ATTTTA,"1.32 fold enrichment (6-mer frequency, TF over GST control)","1.16 fold enrichment (6-mer frequency, TF over GST control)","1.3 fold enrichment (6-mer frequency, TF over GST control)","1.29 fold enrichment (6-mer frequency, TF over GST control)","1.29 fold enrichment (6-mer frequency, TF over GST control)","1.32 fold enrichment (6-mer frequency, TF over GST control)","1.34 fold enrichment (6-mer frequency, TF over GST control)","1.35 fold enrichment (6-mer frequency, TF over GST control)","1.31 fold enrichment (6-mer frequency, TF over GST control)"
ACTATA,"1.37 fold enrichment (6-mer frequency, TF over GST control)","1.28 fold enrichment (6-mer frequency, TF over GST control)","1.33 fold enrichment (6-mer frequency, TF over GST control)","1.31 fold enrichment (6-mer frequency, TF over GST control)","1.33 fold enrichment (6-mer frequency, TF over GST control)","1.29 fold enrichment (6-mer frequency, TF over GST control)","1.43 fold enrichment (6-mer frequency, TF over GST control)","1.28 fold enrichment (6-mer frequency, TF over GST control)","1.29 fold enrichment (6-mer frequency, TF over GST control)"
